Source: PubChem (National Center for Advancing Translational Sciences (NCATS))
Only some compounds are listed: those with a hit (about 6% of all), similar ones and a draw of the others.
D1 agonist – Allosteric Agonists of the Human D1 Dopamine Receptor: qHTS | HEK293 T-REx D1 cells, calcium flux, agonist mode | actives 1% (n = 360,000) | D(1A) dopamine receptor (Homo sapiens), P21728 | activation, % at 2 µM; in the data active = activation above about 30%
Target sequence (P21728 whole entry, looked up): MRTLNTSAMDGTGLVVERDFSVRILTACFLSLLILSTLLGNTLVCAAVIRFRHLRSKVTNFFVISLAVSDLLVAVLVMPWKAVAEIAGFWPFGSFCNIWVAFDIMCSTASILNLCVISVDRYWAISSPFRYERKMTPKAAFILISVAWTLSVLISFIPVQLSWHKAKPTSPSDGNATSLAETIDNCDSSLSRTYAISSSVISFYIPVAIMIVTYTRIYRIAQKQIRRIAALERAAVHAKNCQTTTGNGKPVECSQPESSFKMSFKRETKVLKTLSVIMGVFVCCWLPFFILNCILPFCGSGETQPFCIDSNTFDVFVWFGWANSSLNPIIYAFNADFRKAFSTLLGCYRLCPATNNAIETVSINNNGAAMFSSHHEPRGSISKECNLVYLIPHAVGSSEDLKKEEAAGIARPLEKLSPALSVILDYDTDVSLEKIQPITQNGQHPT
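Inducible HEK293 T-REx D1 cells, force-coupled to calcium signalling, were plated at 4000 cells/well with tetracycline and held overnight at 30 C. After no-wash calcium dye loading, compound-evoked calcium rise over 180 s flagged agonists.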
DRD3 antagonist – qHTS of D3 Dopamine Receptor Antagonist: qHTS. actives 2.5% (n = 360,000). AID 652054, 2013. D3R cells, DiscoveRx beta-arrestin luminescence, antagonist mode; stronger effect = lower value. max response, negative = inhibition, %; in the data active = max response below about -50%; inconclusive = no clear call, values can overlap the other calls
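Cells expressing the human receptor were seeded at 1500 cells/well, incubated overnight at 37 degrees C in 5% CO2, then exposed to library compounds with dopamine controls for 90 minutes at 37 degrees C before luminescent detection.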
D3 ag – qHTS of D3 Dopamine Receptor Agonist: qHTS. D(3) dopamine receptor (Homo sapiens), P35462. D3R DiscoveRx beta-arrestin cells, luminescence, 90 min. max activation, %. actives 0.58% (n = 410,000). AID 652048, 2013; in the data active = max activation above about 30%
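Agonist mode: compounds and dopamine controls were applied to plated cells for 90 min at 37 degrees C after an overnight attachment at 1500 cells/well. Luminescent read-out followed 30 - 60 minutes at room temperature with DiscoveRx detection reagent.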
D1 PAM – Potentiators of Human D1 Dopamine Receptor: qHTS; actives 0.036% (n = 360,000); D(1A) dopamine receptor (Homo sapiens), P21728; potentiation, % at 10 µM; HEK293 TREx D1 cells, calcium flux, dopamine EC20 potentiation; in the data active = potentiation above about 30%
D1 antag – Antagonist of Human D 1 Dopamine Receptor: qHTS. D(1A) dopamine receptor (Homo sapiens), P21728. HEK293 TREx D1 cells, calcium flux, dopamine EC80; stronger effect = lower value. activity change, negative = inhibition, % at 10 µM. actives 3.2% (n = 360,000). AID 504652, 2011; in the data active = activity change below about -30%
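Using tetracycline-induced force-coupled D1 Hek293 cells and a calcium dye, signals were followed for 180 s after compound, then for 180 s after EC80 dopamine, to detect inhibitors.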
A number is an active result; – = inactive; ? = inconclusive; · = no result shown; ! = not active in a repeat.

SMILES	D1 agonist	DRD3 antagonist	D3 ag	D1 PAM	D1 antag
O=C(COc1ccc2ccc(=O)oc2c1)NC1CCCC1	–	–	–	–	–
CCC(=O)N1CCc2cc(S(=O)(=O)NC(CC(C)C)C(=O)NCCc3ccccc3)ccc21 (stereo not drawn)	–	·	–	–	–
COC(=O)[C@]1(Sc2ccc(C)cc2)CC(=O)N[C@@H]1c1ccco1	·	-69	–	·	·
CC(C)COc1ccc(C(=O)Nc2cccc(-c3nc4ccccc4[nH]3)c2)cc1	–	·	–	–	–
CC(C)NC(=O)Cn1c(=O)cnc2ccccc21	–	–	–	–	-55
CCOc1ccc(CN(C)c2ccc(S(=O)(=O)N3CCN(C)CC3)cc2[N+](=O)[O-])cc1OC	–	–	–	–	-45
C=C[C@@]1(C)CC(=O)[C@]2(O)[C@@]3(C)[C@@H](O)CCC(C)(C)[C@@H]3[C@H](O)[C@H](OC(C)=O)[C@@]2(C)O1	·	–	36!	·	·
COc1ccc(C(=O)N/C(=C\c2ccc([N+](=O)[O-])cc2)C(=O)NC(CCSC)C(=O)O)cc1 (stereo not drawn)	110.6	–	–	–	-33.1
COc1cccc(CNc2ccc3[nH]c(=O)[nH]c3c2)c1OCc1ccc(F)cc1	–	-54	–	–	–
O=C(O)[C@H]1CN(C/C=C/P(=O)(O)O)CCN1	·	·	–	·	·
O=C(N/N=C/c1cccs1)c1ccc(NC(=O)c2ccccc2Cl)cc1	–	–	–	–	-53
O=C(NCCN1CCC(n2c(=O)[nH]c3ccccc32)CC1)c1cccnc1	·	–	–	·	·
CCOC(=O)C(=CNc1cccc(N)n1)C(=O)OCC	–	–	–	–	–
CC(Sc1ccccc1)C(=O)NCC(c1ccco1)N1CCCCC1 (stereo not drawn)	–	–	–	–	–
O=C(C1CCC(C(=O)N2CCc3ccccc32)CC1)N1CCc2ccccc21 (stereo not drawn)	–	-59	–	–	–
Cc1ccc2c(c1)C1CN(C)CCC1N2C(=O)c1ccc(Cl)c(S(=O)(=O)N2CCOCC2)c1 (stereo not drawn)	–	–	–	–	-44.9
Cc1cccc(N2CCN(S(=O)(=O)c3ccc4c(c3)NC(=O)C(C)S4)CC2)c1C (stereo not drawn)	–	–	–	–	–
CCCN1CCC(=O)N([C@H](COc2ccccc2)c2ccccc2)CC1	–	-103.6	–	–	–
CCOC(=O)c1ccc(NC(=O)Nc2cc(C)on2)cc1	–	–	–	–	-32
CC(=O)Nc1ccc(S(=O)(=O)N2CCC(C(=O)Nc3nccs3)CC2)cc1	–	–	–	–	-39
COc1cc([N+](=O)[O-])ccc1NC(=O)NCC1CCN(Cc2ccc(Cl)cc2)CC1	31.5	-72.5	–	–	-33.0
C[C@@H]1CN([C@@H](C)CO)C(=O)CCCn2nncc2CO[C@H]1CN(C)C(=O)c1ccc(N2CCN(C)CC2)cc1	·	–	–	·	·
CCCCOc1ccc(C(=O)NNC(=O)C2C3CCC(C3)C2C(=O)O)cc1 (stereo not drawn)	–	–	–	–	–
Cc1ccc(OCCn2c(C)nc3ccccc32)cc1	–	–	–	–	-45
Cc1c(C)c2ccc(OCC(=O)N3CC[C@@]4(O)CCCC[C@H]4C3)cc2oc1=O	–	–	33	–	–
SMILES	D1 agonist	DRD3 antagonist	D3 ag	D1 PAM	D1 antag
O=C(COC(=O)c1cccc(NC(=O)c2ccc(Br)cc2)c1)c1ccc(Cl)cc1	–	·	–	–	–
O=C(COc1ccccc1)Nc1ccc(Cl)c(-c2nc3ncccc3o2)c1	–	–	–	–	-44
COC(=O)c1c(C)oc2ccc(N(C(=O)c3ccncc3)S(=O)(=O)c3ccc(OC)cc3)cc12	–	·	–	–	-48
O=C(OCCN1CCCCC1)c1ccc(Cl)cc1	–	-78.2	–	–	–
CCC(=O)NC(=S)Nc1ccccc1OC	–	–	–	–	–
COc1cc(/C=C2\CC/C(=C\c3ccc(OCCO)c(OC)c3)C2=O)ccc1OCCO	99	–	–	–	–
Fc1ccccc1SCc1nnc(-c2ccccc2Br)o1	–	–	–	–	-65.9
FC(F)(F)c1ccccc1/C=N/n1c(COc2ccccc2)n[nH]c1=S	38	–	–	–	-36
